PubChem BioAssay (NCATS)
Inconclusive results are not listed. Active and inactive are the calls of the source. Unless noted, the call rests on the fitted dose curve; in most records, active means well fitted inhibition curve with a large enough effect; inconclusive means small, poorly fitted or top-dose-only effect; inactive means no such curve, though single readings can be large or run the other way.

Key:
[1] = qHTS profiling of the MIPE4 collection as inhibitors of Plasmodium falciparum (DD2) proliferation (Rep 2) (AID 743346; call rule not given here); conditions: P. falciparum Dd2 in erythrocytes, SYBR Green DNA, 72 h; at 28.5 µM unless noted
Method in brief: (§1)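 Erythrocytes infected with P. falciparum (0.3% parasitemia, 2.5% hematocrit) incubated with compounds 72 h at 37 C, 5% CO2. Lysis with saponin/Triton buffer containing SYBR Green I, overnight at room temperature in the dark; DNA fluorescence (485/535 nm) normalised to 0.29 uM artemisinin and DMSO.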

[2] = qHTS profiling of the MIPE4 collection as inhibitors of Plasmodium falciparum (HB3) proliferation (AID 743347; call rule not given here;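 further: plate controls were DMSO vehicle wells for no effect and artemisinin wells for full effect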); conditions: P. falciparum HB3 in erythrocytes, SYBR Green DNA, 72 h; at 28.5 µM unless noted
Method in brief: as §1

[3] = High-throughput drug toxicity screening in the BPDCN cell line Gen2.2 (AID 1224824; call rule not given here;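 further: cells exposed to compounds for 48 h before reading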); conditions: Gen2.2 BPDCN cells; at 45.8 µM (top of the series) unless noted
Method in brief: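 Gen2.2 cells, 500 per well in phenol red-free RPMI with 10% FBS, exposed to compounds 48 h at 37 C, 5% CO2; viability by CellTiter-Glo luminescence. Percent activity scaled to DMSO (100%) and 9.2 uM bortezomib final (0%).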

[4] = High-throughput drug toxicity screening in the BPDCN cell line Cal-1 (AID 1224825; call rule not given here); conditions: Cal-1 BPDCN cell viability, qHTS; at 45.8 µM (top of the series) unless noted
Method in brief: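 500 Cal-1 cells/well, RPMI + glutamine + 10% FBS (phenol red-free); cpd added by pin tool; 48 h, 37C, 5% CO2; CTG 15 min RT, lumi read. Normalised: DMSO 100%, bortezomib 9.2 uM 0%.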

[5] = qHTS assay for measurement of the activity of small molecule inhibitors on Zika virus induced Caspase-3 activity in human astrocytoma cells (AID 1224859);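 further: plate controls were ZIKV-infected untreated cells for no effect and uninfected cells for full effect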
Method in brief: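 Percent inhibition of virus-induced caspase-3/7 signal is calculated against uninfected and ZIKV-infected control cells. Cells are SNB-19, infected at 2 FFU/cell for 6 h after 1 h compound exposure.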

[6] = qHTS Screen of the MIPE 4.0 Collection Against Ewings Sarcoma (RDES) (AID 1259252); further: nearly all actives have a fitted effect of over 35% in size; further: potency means the concentration at half of the fitted maximal effect
Method in brief: (§2)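 Cells plated in serum-containing RPMI (5% FBS) and treated with compound dilutions for 48 h. Readout luminescent viability; normalization relied on vehicle (no inhibition) and media-only columns (full inhibition).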

[7] = qHTS Screen of the MIPE 4.0 Collection Against Ewings Sarcoma (EW8) (AID 1259255); further: nearly all actives have a fitted effect of over 35% in size; further: potency means the concentration at half of the fitted maximal effect;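 on viability: 100% = DMSO-treated cells and 0% = medium-only wells without cells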
Method in brief: as §2

[8] = qHTS Screen of the MIPE 4.0 Collection Against Ewings Sarcoma (TC32) (AID 1259256); further: nearly all actives have a fitted effect of over 45% in size; further: potency means the concentration at half of the fitted maximal effect
Method in brief: as §2

[9] = qHTS Screen of the MIPE 4.0 Collection Against Ewings Sarcoma (TC71) (AID 1259253); further: potency means the concentration at half of the fitted maximal effect; nearly all actives have a fitted effect of over 40% in size
Method in brief: as §2

[10] = qHTS assay for measurement of the activity of small molecule inhibitors on Zika virus induced Caspase-3 activity in human iPSC derived neural progenitor cells (hNPCs) (AID 1224857); further: % of control where 0% means no effect; nearly all actives have a fitted effect of over 65% in size
Method in brief: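 Cells were plated at 350 per well and grown 16 to 20 hours. Compound pretreatment lasted one hour, after which ZIKV (2 FFU/cell) was added for 6 hours. Percent inhibition was normalized between uninfected and infected controls.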

`O=C(CCc1ccc(O)cc1)c1c(O)cc(O)cc1O[C@@H]1O[C@H](CO)[C@H](O)[C@H](O)[C@H]1O` showed a parasite growth, % of control (lower = inhibition) [1] of 57.9%, a growth, % of control [2] of 54% and a cell viability, % of control (lower = more cytotoxic) [3] of 238%. For the same compound, the viability (% of control) [4] was 107%, the Potency [5] was “inactive” and the Potency [6] was “inactive”. The Potency [7] was “inactive” and the Potency [8] was “inactive”.
`Cc1ccc(C(=O)Nc2cccc(C(F)(F)F)c2)cc1Nc1nc(-c2cccnc2)nc2c1cnn2C` gave a growth, % of control [2] of 10.4%, a cell viability, % of control (lower = more cytotoxic) [3] of 6.02% and a viability (% of control) [4] of 3.12%. For the same compound, the Potency [5] was “inactive”, the Potency [6] was 14.8 µM (active) and the Potency [7] was 13.2 µM (active). For the same compound, the Potency [8] was 13.2 µM (active).
In the case of `CCn1cc(C(=O)O)c(=O)c2ccc(C)nc21`, the cell viability, % of control (lower = more cytotoxic) [3] is reported as 120%, the viability (% of control) [4] is reported as 113% and the Potency [5] is reported as “inactive”. The Potency [6] was “inactive”, the Potency [7] was “inactive” and the Potency [8] was “inactive”.
`CC1(C)CCC2=C(O1)c1ccccc1C(=O)C2=O` gave a parasite growth, % of control (lower = inhibition) [1] of 21.7%, a growth, % of control [2] of 20.3% and a cell viability, % of control (lower = more cytotoxic) [3] of 4.24%. The viability (% of control) [4] was 4.06%, the Potency [5] was “inactive” and the Potency [6] was 26.4 µM (active). The Potency [9] was 26.4 µM (active) and the Potency [7] was 23.5 µM (active).
With `O=C(Nc1cccc(Br)c1)c1cccc(S(=O)(=O)N2CCCCCC2)c1` the parasite growth, % of control (lower = inhibition) [1] was 72.2%, the growth, % of control [2] was 21.1% and the cell viability, % of control (lower = more cytotoxic) [3] was 296%. The viability (% of control) [4] was 76%, the Potency [5] was “inactive” and the Potency [9] was 23.5 µM (active).
With `NC(=O)c1cccc(-c2cc(Nc3ccc(OC(F)(F)F)cc3)ncn2)c1` the parasite growth, % of control (lower = inhibition) [1] was 23%, the growth, % of control [2] was 8.8% and the cell viability, % of control (lower = more cytotoxic) [3] was 370%. For the same compound, the viability (% of control) [4] was 77.2% and the Potency [10] was “inactive”.
Work on `CC[C@@]1(O)C[C@H](O[C@H]2C[C@H](N(C)C)[C@H](O[C@H]3C[C@H](O)[C@H](O[C@H]4CCC(=O)[C@H](C)O4)[C@H](C)O3)[C@H](C)O2)c2c(cc3c(c2O)C(=O)c2c(O)cccc2C3=O)[C@@H]1C(=O)OC` yielded a parasite growth, % of control (lower = inhibition) [1] of 5.22%, a growth, % of control [2] of 2.06% and a cell viability, % of control (lower = more cytotoxic) [3] of 5.55%. For the same compound, the viability (% of control) [4] was 3.95%, the Potency [5] was “inactive” and the Potency [6] was 0.59 µM (active). For the same compound, the Potency [7] was 0.296 µM (active) and the Potency [8] was “inactive”.
`COc1cc(N2CCC(N3CCN(C)CC3)CC2)ccc1Nc1ncnc(Nc2ccccc2S(=O)(=O)C(C)C)n1` gave a growth, % of control [2] of 4.08%, a cell viability, % of control (lower = more cytotoxic) [3] of 2% and a viability (% of control) [4] of 6.26%. For the same compound, the Potency [5] was “inactive” and the Potency [7] was 20.9 µM (active).
In the case of `CCCCCN(C)CCC(O)(P(=O)(O)O)P(=O)(O)O`, the parasite growth, % of control (lower = inhibition) [1] is reported as 114%, the growth, % of control [2] is reported as 90.7% and the cell viability, % of control (lower = more cytotoxic) [3] is reported as 125%. For the same compound, the viability (% of control) [4] was 102%, the Potency [5] was “inactive” and the Potency [6] was “inactive”. For the same compound, the Potency [7] was “inactive” and the Potency [8] was “inactive”.
With `CO[C@H]1C[C@@H]2CC[C@@H](C)[C@@](O)(O2)C(=O)C(=O)N2CCCC[C@@H]2C(=O)O[C@H]([C@H](C)C[C@@H]2CC[C@H](OCCO)[C@H](OC)C2)CC(=O)[C@H](C)C=C(C)[C@@H](O)[C@@H](OC)C(=O)[C@H](C)C[C@H](C)C=CC=CC=C1C` the growth, % of control [2] was 3.94%, the cell viability, % of control (lower = more cytotoxic) [3] was 10.1% and the viability (% of control) [4] was 12.7%. The Potency [10] was “inactive”.
`C[C@]12CC[C@@H]3c4ccc(O)cc4CC[C@H]3[C@H]1C[C@@H](O)[C@H]2O` showed a parasite growth, % of control (lower = inhibition) [1] of 76.7%, a growth, % of control [2] of 63.5% and a cell viability, % of control (lower = more cytotoxic) [3] of 77.1%. For the same compound, the viability (% of control) [4] was 67.8%, the Potency [5] was “inactive” and the Potency [8] was 26.4 µM (active).
